The results in this text go back to ChEMBL document CHEMBL2218924, “A broad activity screen in support of a chemogenomic map for kinase signalling research and drug discovery” (Biochem J, 2013).

Assay [1] addresses T1, Serine/threonine-protein kinase DCLK2 (Homo sapiens) (UniProt Q8N568).
T1 sequence (whole entry): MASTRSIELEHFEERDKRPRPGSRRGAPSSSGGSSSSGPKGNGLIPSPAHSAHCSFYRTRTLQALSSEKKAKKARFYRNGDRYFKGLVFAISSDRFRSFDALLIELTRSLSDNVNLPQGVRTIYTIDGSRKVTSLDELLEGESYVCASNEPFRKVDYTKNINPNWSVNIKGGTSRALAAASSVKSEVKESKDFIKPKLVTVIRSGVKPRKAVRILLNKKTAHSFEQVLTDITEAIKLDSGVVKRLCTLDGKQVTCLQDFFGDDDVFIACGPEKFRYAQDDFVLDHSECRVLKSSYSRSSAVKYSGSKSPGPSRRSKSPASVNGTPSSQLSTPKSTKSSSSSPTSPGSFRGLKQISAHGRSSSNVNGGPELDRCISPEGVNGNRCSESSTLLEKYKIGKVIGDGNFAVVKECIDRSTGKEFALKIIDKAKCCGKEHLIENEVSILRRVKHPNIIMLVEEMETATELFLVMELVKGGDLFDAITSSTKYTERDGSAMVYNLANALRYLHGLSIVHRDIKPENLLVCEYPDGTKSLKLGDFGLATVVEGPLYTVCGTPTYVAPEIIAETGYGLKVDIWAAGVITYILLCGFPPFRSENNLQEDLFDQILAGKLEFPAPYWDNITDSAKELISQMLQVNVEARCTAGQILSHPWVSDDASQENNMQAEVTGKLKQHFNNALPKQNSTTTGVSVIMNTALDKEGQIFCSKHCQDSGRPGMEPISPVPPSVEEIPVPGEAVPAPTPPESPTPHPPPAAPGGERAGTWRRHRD
The note with it: at 10 µM.

The target of assay [2] is T2, Myotonin-protein kinase (Homo sapiens) (UniProt Q09013).
T2 sequence (whole entry): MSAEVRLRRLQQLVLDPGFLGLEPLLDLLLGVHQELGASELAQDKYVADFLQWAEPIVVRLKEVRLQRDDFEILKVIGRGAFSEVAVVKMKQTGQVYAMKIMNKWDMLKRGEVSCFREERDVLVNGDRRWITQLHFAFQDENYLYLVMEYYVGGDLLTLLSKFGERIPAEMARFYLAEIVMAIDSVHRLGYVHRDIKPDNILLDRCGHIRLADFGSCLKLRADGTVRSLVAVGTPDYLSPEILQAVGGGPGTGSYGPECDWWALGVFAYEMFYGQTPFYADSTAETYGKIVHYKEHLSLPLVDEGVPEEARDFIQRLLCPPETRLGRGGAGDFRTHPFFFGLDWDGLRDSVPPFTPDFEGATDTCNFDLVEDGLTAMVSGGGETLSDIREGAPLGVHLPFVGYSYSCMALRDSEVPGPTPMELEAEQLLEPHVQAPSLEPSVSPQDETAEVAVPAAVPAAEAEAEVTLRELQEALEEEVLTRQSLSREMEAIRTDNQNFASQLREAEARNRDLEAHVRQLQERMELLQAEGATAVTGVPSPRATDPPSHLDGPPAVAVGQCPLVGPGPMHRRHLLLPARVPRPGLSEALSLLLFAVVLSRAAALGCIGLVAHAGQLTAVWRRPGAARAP
The following applies: at 1 µM.

Assay [3] has as its target T2, Myotonin-protein kinase (Homo sapiens). The following applies: at 10 µM.
Assay [4] has as its target T1, Serine/threonine-protein kinase DCLK2 (Homo sapiens). The following applies: at 1 µM.
Assay [5] addresses T3, Discoidin domain-containing receptor 2 (Homo sapiens) (UniProt Q16832).
T3 sequence (whole entry): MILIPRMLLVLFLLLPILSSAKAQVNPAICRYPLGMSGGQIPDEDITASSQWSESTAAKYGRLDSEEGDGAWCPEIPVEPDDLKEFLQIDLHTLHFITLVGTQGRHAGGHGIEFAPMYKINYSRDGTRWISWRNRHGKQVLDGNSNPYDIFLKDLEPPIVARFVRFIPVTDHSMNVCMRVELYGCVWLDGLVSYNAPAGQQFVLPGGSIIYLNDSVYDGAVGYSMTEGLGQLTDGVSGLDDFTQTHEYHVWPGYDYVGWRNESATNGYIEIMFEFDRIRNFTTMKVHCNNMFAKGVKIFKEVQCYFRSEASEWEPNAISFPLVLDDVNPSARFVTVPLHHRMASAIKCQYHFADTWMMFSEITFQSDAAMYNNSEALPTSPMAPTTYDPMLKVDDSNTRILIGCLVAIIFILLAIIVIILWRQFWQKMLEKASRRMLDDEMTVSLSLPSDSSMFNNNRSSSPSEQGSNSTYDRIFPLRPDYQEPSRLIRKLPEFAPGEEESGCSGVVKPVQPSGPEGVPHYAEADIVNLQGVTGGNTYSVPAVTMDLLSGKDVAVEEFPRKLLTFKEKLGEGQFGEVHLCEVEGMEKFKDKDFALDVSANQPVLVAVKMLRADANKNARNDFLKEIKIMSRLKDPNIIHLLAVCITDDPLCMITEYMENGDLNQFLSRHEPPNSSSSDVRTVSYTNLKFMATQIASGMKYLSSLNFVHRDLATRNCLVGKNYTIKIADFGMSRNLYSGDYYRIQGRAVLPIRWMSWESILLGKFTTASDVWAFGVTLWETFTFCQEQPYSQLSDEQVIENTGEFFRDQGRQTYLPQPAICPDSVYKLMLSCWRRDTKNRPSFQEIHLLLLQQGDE
The note with it: at 1 µM.

The target in assay [6] is T4, Dual specificity tyrosine-phosphorylation-regulated kinase 2 (Homo sapiens) (UniProt Q92630).
T4 sequence (whole entry): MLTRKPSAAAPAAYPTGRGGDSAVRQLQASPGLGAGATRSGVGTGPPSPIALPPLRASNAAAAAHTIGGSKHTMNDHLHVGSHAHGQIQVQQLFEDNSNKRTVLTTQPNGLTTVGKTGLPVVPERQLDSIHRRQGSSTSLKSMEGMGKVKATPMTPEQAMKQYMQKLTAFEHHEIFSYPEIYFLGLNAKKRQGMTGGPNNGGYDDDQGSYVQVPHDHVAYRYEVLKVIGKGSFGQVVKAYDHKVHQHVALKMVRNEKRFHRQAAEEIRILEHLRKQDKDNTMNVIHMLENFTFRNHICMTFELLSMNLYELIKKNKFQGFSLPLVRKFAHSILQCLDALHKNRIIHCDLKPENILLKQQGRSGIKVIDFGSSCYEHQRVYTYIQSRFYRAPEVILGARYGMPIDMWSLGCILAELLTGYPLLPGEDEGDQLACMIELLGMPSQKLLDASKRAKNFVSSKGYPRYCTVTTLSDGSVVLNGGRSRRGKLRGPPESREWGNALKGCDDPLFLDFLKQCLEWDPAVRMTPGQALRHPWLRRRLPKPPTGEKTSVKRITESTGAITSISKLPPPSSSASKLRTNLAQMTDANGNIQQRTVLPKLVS
The note with it: at 1 µM.

The target in assay [7] is T4, Dual specificity tyrosine-phosphorylation-regulated kinase 2 (Homo sapiens). The following applies: at 10 µM.
Assay [8] has as its target Epidermal growth factor receptor (Homo sapiens) (UniProt P00533). The note with it: at 1 µM.
For assay [9], the target named is Ephrin type-A receptor 2 (Homo sapiens) (UniProt P29317). The note with it: at 10 µM.
Assay [10] has as its target T5, Serine/threonine-protein kinase 17A (Homo sapiens) (UniProt Q9UEE5).
T5 sequence (whole entry): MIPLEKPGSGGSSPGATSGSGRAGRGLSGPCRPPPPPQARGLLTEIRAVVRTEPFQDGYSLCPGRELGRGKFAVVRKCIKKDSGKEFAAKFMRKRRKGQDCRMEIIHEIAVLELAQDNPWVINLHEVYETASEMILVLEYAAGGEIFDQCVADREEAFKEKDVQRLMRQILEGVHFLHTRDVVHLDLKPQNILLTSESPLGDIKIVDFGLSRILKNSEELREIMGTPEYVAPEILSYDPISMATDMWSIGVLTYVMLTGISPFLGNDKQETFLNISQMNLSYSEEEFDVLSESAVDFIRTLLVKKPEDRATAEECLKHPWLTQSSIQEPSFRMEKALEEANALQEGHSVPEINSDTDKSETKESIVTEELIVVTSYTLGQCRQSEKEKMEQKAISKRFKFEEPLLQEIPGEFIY
The following applies: at 10 µM.

Assay [11] concerns the target T6, Ephrin type-A receptor 1 (Homo sapiens) (UniProt P21709).
T6 sequence (whole entry): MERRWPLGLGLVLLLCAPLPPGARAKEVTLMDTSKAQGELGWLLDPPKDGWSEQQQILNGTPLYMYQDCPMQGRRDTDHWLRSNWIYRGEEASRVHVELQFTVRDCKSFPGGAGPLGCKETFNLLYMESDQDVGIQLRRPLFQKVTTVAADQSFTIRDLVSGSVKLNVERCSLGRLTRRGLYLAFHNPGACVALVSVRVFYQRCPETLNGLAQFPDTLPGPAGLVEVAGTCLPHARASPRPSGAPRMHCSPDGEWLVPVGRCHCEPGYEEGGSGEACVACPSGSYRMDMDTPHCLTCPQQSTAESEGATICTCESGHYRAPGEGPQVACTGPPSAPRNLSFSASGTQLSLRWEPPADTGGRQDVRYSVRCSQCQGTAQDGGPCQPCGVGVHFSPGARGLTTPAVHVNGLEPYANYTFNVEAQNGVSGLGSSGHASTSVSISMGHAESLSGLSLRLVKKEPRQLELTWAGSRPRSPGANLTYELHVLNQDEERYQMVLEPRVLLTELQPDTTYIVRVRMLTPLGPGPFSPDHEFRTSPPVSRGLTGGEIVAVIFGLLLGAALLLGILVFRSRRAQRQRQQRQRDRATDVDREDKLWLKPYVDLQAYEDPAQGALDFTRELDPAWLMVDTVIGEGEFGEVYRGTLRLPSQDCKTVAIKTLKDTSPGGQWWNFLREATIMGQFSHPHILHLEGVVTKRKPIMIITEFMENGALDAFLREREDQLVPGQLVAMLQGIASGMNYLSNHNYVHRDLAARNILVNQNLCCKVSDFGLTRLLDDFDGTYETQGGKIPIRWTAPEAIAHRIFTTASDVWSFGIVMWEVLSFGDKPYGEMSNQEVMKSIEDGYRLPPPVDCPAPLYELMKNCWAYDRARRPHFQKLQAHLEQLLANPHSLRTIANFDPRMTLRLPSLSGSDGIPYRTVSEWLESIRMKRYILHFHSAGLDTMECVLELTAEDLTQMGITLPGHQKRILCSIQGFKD
The following applies: at 1 µM.

Assay [12] concerns the target T6, Ephrin type-A receptor 1 (Homo sapiens). The note with it: at 10 µM.
Assay [13] has as its target Ephrin type-A receptor 2 (Homo sapiens) (UniProt P29317). The following applies: at 1 µM.
The target in assay [14] is T5, Serine/threonine-protein kinase 17A (Homo sapiens). The following applies: at 1 µM.
Assay [15] deals with T7, Ephrin type-A receptor 3 (Homo sapiens) (UniProt P29320).
T7 sequence (whole entry): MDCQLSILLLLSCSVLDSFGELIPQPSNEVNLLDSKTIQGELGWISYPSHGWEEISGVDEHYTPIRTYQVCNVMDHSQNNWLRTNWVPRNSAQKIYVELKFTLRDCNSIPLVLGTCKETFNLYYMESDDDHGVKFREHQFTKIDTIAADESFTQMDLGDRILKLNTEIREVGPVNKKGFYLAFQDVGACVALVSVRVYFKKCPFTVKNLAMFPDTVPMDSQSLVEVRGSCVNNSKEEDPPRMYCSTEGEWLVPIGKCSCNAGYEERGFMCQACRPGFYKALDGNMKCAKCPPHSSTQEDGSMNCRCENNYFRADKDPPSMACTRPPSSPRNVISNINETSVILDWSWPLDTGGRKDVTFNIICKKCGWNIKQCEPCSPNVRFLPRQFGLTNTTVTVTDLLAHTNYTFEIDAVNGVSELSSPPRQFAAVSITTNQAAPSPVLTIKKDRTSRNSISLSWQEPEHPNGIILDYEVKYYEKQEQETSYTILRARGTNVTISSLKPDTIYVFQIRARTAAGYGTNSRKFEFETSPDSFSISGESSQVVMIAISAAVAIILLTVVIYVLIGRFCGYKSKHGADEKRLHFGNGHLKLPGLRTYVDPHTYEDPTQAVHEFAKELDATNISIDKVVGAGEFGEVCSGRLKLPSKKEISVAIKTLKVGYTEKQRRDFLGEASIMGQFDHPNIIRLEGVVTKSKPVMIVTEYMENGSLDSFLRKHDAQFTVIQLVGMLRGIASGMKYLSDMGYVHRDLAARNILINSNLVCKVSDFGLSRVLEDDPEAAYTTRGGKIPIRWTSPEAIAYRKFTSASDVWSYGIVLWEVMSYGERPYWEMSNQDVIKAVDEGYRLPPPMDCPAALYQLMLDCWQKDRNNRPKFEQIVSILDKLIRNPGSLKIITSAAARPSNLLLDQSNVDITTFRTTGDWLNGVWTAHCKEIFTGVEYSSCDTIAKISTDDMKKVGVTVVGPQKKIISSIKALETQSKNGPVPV
The note with it: at 1 µM.

Chain of Ephrin type-A receptor 2 (Homo sapiens) (P29317 whole entry): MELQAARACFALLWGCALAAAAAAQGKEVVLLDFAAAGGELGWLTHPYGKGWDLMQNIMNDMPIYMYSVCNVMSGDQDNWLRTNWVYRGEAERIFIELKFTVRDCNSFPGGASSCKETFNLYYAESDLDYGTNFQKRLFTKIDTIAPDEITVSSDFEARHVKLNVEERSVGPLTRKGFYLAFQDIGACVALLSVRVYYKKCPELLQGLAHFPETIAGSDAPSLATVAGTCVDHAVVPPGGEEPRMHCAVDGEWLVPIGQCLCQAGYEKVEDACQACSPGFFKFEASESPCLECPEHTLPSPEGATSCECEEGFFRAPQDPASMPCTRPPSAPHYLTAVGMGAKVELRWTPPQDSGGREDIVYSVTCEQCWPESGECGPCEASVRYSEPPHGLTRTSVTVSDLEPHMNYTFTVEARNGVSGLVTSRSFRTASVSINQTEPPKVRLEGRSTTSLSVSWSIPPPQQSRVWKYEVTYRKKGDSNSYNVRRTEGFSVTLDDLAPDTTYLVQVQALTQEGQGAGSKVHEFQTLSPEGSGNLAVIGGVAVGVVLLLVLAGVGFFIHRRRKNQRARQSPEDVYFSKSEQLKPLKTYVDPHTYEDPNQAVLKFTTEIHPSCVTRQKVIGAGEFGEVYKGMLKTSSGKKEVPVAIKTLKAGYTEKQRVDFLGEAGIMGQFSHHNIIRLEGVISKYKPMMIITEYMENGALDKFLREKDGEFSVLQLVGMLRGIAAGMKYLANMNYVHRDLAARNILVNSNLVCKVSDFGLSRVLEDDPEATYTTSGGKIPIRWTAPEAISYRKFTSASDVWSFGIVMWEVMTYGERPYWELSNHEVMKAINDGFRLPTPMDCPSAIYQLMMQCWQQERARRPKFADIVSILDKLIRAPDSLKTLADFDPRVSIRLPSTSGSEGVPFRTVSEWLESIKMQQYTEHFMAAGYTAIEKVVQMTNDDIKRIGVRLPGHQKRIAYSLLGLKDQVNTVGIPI
Chain of Epidermal growth factor receptor (Homo sapiens) (P00533 whole entry): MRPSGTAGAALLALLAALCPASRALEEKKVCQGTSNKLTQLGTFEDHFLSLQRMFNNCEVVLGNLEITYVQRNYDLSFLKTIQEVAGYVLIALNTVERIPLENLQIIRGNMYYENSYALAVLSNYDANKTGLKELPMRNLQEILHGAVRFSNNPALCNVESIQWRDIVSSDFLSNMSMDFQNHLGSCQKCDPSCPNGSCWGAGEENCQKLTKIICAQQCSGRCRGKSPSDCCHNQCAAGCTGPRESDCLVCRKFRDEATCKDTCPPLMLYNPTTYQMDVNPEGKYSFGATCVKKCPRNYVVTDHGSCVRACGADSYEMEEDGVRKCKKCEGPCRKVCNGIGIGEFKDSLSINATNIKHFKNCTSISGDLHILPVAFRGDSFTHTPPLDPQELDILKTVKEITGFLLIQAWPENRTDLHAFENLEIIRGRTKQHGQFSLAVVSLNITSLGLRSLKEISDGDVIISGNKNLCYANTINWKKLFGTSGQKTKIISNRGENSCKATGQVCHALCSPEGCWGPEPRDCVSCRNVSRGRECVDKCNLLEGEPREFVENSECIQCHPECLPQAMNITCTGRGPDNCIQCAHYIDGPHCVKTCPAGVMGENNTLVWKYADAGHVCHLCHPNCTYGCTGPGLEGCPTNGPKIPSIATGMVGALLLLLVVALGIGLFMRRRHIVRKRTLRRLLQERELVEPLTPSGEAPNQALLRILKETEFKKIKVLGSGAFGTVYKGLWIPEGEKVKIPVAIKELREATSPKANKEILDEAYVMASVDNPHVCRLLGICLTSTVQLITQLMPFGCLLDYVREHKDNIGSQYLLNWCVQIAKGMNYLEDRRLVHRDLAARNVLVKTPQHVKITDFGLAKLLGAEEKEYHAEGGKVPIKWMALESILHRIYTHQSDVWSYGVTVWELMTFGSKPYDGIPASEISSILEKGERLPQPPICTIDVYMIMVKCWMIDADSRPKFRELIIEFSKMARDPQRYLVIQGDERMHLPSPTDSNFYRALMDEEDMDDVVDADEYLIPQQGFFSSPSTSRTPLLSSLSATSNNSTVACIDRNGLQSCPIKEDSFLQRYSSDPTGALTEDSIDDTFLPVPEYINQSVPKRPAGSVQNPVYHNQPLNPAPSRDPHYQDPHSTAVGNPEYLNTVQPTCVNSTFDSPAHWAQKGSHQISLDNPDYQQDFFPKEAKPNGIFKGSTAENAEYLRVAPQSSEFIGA

A word on the residual activity: it is the signal under treatment as a percentage of the control signal. Regarding `O=c1cc(N2CCOCC2)oc2c(-c3ccccc3)cccc12`, the residual activity in [1] was 76%; in assay [2], 134%; in [3], 130%.

Turning to `N#C/C(=C\c1ccc(O)c(O)c1)C(=O)NCc1ccccc1`, the residual activity is 69% in [4]; 88% in assay [1]; 119% in [5]; 87% in [6]; 73% in assay [7]; 125% in assay [8]. Moreover, the residual activity in assay [9] stood at 101%.

`NCCNc1ncc(C(N)=O)c(Nc2cccc(C(F)(F)F)c2)n1`: the residual activity in [4] was found to be 73%; in assay [1], 66%; in assay [10], 60%; in assay [11], 81%; in assay [12], 45%; in [13], 103%. Moreover, in assay [9], the residual activity turned out to be 76%.

In the case of `Cc1cc(C)c(/C=C2\C(=O)Nc3ccccc32)[nH]1`, the residual activity in assay [14] was determined as 26%; in [10], 3%; in assay [12], 103%; in assay [15] it was 101%.
